# Results from article PMC4336329 (PLoS ONE, 2015).
# Screen size: about 310,000 compounds; about 14,000 (4.5%) showed an effect of 50% or more. The effect is printed as a negative number. Many of the other results were omitted from the sample, so strong results are more common in it than they were.
# Molecular target: human ether-à-go-go-related gene (hERG) potassium channel (human, UniProt Q12809)
# Experiment: primary screen, population patch clamp on CHO cells stably expressing hERG; higher = less effect of the substance
# 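Further: peak tail current of the secondary pulse compared with the same well before compound.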
# human ether-à-go-go-related gene (hERG) potassium channel, sequence (Q12809 whole entry, looked up): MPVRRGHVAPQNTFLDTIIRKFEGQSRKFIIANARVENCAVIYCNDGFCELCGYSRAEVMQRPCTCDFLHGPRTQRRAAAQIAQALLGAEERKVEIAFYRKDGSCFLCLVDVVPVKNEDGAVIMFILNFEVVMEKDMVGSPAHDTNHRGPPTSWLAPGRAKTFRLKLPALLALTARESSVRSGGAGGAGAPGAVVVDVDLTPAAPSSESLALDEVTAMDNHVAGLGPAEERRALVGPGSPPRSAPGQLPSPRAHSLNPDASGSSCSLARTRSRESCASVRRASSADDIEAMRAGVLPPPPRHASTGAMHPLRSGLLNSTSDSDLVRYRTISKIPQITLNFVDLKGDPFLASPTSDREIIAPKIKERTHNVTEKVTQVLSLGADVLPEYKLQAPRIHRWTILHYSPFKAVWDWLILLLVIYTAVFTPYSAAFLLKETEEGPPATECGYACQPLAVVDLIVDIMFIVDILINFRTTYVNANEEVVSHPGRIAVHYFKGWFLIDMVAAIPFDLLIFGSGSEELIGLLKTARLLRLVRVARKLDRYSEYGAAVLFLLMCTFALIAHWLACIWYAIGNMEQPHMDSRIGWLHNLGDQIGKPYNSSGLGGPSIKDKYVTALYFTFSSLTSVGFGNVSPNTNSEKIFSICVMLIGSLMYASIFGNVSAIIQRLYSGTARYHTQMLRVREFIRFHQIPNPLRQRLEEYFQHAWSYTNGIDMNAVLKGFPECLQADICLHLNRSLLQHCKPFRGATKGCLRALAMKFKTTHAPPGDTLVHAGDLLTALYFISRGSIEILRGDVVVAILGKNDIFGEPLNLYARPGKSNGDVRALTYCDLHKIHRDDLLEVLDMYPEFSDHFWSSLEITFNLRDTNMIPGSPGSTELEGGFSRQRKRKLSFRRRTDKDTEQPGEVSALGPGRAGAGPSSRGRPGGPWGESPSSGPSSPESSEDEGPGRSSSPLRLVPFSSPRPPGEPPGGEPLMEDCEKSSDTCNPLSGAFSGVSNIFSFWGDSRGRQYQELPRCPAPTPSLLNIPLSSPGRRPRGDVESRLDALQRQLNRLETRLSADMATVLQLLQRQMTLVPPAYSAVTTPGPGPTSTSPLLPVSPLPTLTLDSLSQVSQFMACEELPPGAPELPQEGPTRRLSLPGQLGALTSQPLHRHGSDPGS
row,SMILES,"hERG current change (%, negative = inhibition) at 10uM"
1,COc1ccc(CCNC(=O)CN2CCN(c3cccc(C(F)(F)F)c3)CC2)cc1,-46.3%
2,CCCNC(=O)N1CCC(C(=O)c2cccc(F)c2)CC1,-10.9%
3,O=C(c1cccc(F)c1)N1CCN(c2ccc([N+](=O)[O-])c(N3CCOCC3)c2)CC1,-25%
4,COCCNC(=O)c1cc(-c2ccccc2)nn1CC1CC(c2cccc([N+](=O)[O-])c2)=NO1 (centres unmarked),-50.6%
5,COc1ccc(Cn2c(-c3ccco3)nc3oc4cc(OC)ccc4c(=O)c3c2=O)cc1,-31.4%
6,Cc1cc(C)n2nc(N)c(N=Nc3ccccc3)c2n1,-3.32%
7,O=C(CN1CCN(Cc2ccccc2)CC1)NC(=O)NC1CCCCC1,-46.3%
8,Cn1c(-c2ccc3c(c2)OCO3)cnc1N,-16.5%
9,CCCCn1c(=O)[nH]c(=O)c2c1nc(CN(C)Cc1cccc(OC)c1OC)n2CCC.O=C(O)C(=O)O,18.5%
10,CCN1CCN(c2ccc([N+](=O)[O-])c(Sc3nc4ccccc4[nH]3)c2)CC1,-60.4%
11,CCOC(=O)c1ccc(NC(=S)N2CCN(CCN=CC3=C(O)CC(c4ccccc4)CC3=O)CC2)cc1 (centres unmarked),-19.9%
12,O=S(=O)(NCC(c1cccnc1)N1CCN(Cc2ccccc2)CC1)c1cc(F)ccc1F (centres unmarked),-69.1%
13,COc1ccccc1CNS(=O)(=O)c1csc(C(N)=O)c1,20.1%
14,O=C(C1CCCCC1)N1CCCc2ccccc21,-5.03%
15,O=C1C2=C(C(c3ccccc3)=NCCN2)C(c2cccc([N+](=O)[O-])c2)N1c1ccccc1 (centres unmarked),-21.3%
16,COc1ccc2cc(C(=O)C3CCCN(C(=O)/C=C/c4ccccn4)C3)ccc2c1 (centres unmarked),-18.3%
17,Cn1c(=O)c2c(n(Cc3ccccc3)c1=O)NC(=O)C2CC(=O)O (centres unmarked),12.6%
18,Cc1cccn2cc(-c3ccc(F)cc3)nc12,-14.1%
19,O=C(Nc1ccccc1)c1cc([N+](=O)[O-])ccc1N1CCNCC1,-37.8%
20,CC(CC1CC(C)(C)OC1=O)C(=O)Nc1ccc([N+](=O)[O-])cc1 (centres unmarked),-51.4%
21,COc1ccc(Cn2c(=O)n(Cc3ccco3)c(=N)c3c4c(sc32)COC(C)(C)C4)cc1,-15.9%
22,CC1CCN(S(=O)(=O)c2ccc3c(c2)N(CC(=O)NCCCOC(C)C)C(=O)CO3)CC1,12.8%
23,CCOc1ccccc1N1CC(C(=O)Nc2ccc(S(=O)(=O)N3CCCCC3)cc2)CC1=O (centres unmarked),-3.91%
24,Cc1ccc(-n2c(C)nnc2SCC(=O)N2CCOCC2)cc1,21.9%
25,O=C1c2ccc(-c3ccc4c(c3)C(=O)N(CCO)C4=O)cc2C(=O)N1CCO,14.6%
26,CCOCc1c(C(=O)NCc2ccccc2CN2CCCC2)oc2ccccc12,-72%
27,Cc1ccc(C)c(-c2cc(C(=O)NN3CCOCC3)c3ccccc3n2)c1,-17.1%
28,Cc1ccc2[nH]c(=O)c(CN(CCCN3CCOCC3)C(=O)Nc3ccc(Cl)cc3)cc2c1,-71.7%
29,Cc1c(C)n(C)c2ccc(C(=O)NCCCN3CCCCC3C)cc12 (centres unmarked),-19.6%
